Screening data from PubChem BioAssay.
Compounds with a hit are over-represented: about 21% of the library has one in this group of screens.
Pf growth 96h: inhibits malaria parasite growth, 96 h; P. falciparum luciferase reporter growth, 96 h; Potency, µM (top dose mostly 28.7 µM), inactives show at the top dose activity change, negative = inhibition, usual class: inhibitors; hit rate 6.9% among 320,000; further: potency means the concentration at half of the fitted maximal effect; on the % scale 0 is the no-effect control and ±100 the full control effect
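Parasite growth measured via integrated firefly luciferase reporter in P. falciparum. Infected erythrocytes at 2% hematocrit, 0.05% parasitemia final were treated 96 hours at 37 C under 5% CO2, and luminescence was read.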
Pf growth 48h: inhibits P. falciparum growth in the first generation, 48 h. hit rate 5.9% among 310,000. P. falciparum luciferase growth in erythrocytes, 48 h. Potency, µM (doses to about 28.7 µM), inactives show at the top dose activity change, negative = inhibition, usual class: inhibitors; further: potency means the concentration at half of the fitted maximal effect; on the % scale 0 is the no-effect control and ±100 the full control effect
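Firefly luciferase activity from engineered P. falciparum reports growth; inhibitors lower the luminescent signal. Cultures contained 2% hematocrit erythrocytes at 0.1% final parasitemia.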
CHX counter: counter-screen hit for Shiga toxin inhibitors, cycloheximide | cell reporter, cycloheximide protein synthesis inhibition counterscreen | max response, % | hit rate 12% among 300,000 | AID 2314; in the data active means max response mostly above about 13%, no sharp cut-off; inactive means mostly below about 14%; further: read at 38.3 µM for the half of the compounds with a filed dose; 0% is about no effect
FBPA Giardia inh: blocks Giardia fructose-bisphosphate aldolase activity; A8B2U2; purified Giardia FBPA; Potency, µM (highest dose often 59.6 µM), without a hit: top-dose activity, negative = inhibition, actives largely listed as inhibitors; hit rate 0.71% among 290,000; AID 2451; further: potency means the concentration at half of the fitted maximal effect; on the % scale 0 is the no-effect control and ±100 the full control effect; nearly all actives have a fitted effect of over 55% in size
Target sequence (A8B2U2 whole entry, looked up): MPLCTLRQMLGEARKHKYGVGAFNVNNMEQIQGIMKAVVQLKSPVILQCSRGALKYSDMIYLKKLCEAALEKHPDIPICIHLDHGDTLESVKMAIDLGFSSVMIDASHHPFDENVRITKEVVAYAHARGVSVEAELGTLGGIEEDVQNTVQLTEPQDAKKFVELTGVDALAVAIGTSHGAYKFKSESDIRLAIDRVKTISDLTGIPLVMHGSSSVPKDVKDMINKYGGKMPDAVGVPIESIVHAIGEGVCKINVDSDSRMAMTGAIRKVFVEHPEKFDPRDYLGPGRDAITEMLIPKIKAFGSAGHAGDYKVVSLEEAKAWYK
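40 nM FBPA preincubated 10 min at RT with compound (up to 57.5 uM final), then substrate plus GAPDH/TPI/NAD/arsenate coupling and diaphorase/resazurin added. Fluorescence read after 20 min at RT, 525/598 nm.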
Shiga inhibitor: Shiga toxin inhibition; hit rate 9.2% among 290,000; AID 2315; Vero cells, Shiga toxin protein synthesis inhibition reporter; inhibition, % at 38.7 µM; in the data active means inhibition mostly above about 28%, no sharp cut-off; inactive means mostly below about 43%; further: 0% is about no effect
NS1 inh: blocks influenza NS1 protein function; Potency, µM (highest dose often 46.1 µM), inactives show at the top dose activity, positive = more growth; hit rate 0.4% among 270,000; calls by dose curve; further: potency means the concentration at half of the fitted maximal effect; actives are rising curves; nearly all actives have a fitted effect of over 50% in size
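A cell-based growth assay was used: compounds that relieve NS1-induced slow growth of budding yeast raise OD600. Assay medium was yeast nitrogen base with ammonium sulphate and -URA supplement, pH 6.0, with 2% galactose.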
* marks the source's active call; other numbers are inactive results; ? = inconclusive; . = no result shown; [ ] = another dose, or the depositor's remark. Unless noted, the call rests on the fitted dose curve; in most records, active means well fitted curve in the direction sought with a large enough effect; inconclusive means small, poorly fitted or top-dose-only effect, or another doubt; inactive means no such curve, though single readings can be large; an effect the other way counts as inactive or inconclusive.

SMILES	Pf growth 96h	Pf growth 48h	CHX counter	FBPA Giardia inh	Shiga inhibitor	NS1 inh
CC(=O)c1c(C)[nH]c(C(=O)OCC(=O)N2c3ccccc3NC(=O)C2(C)C)c1C	?	-24.6%	-1.8	1.9%	-3.5	-5.6%
O=C1c2ccccc2-c2n[nH]c3cccc1c23	?	-4.4%	.	-4.7%	.	0.0%
Cc1cc(OC(C)C(=O)NCc2ccncc2)c2c(C)c(C)c(=O)oc2c1 (centres undefined)	-13.6%	-6.3%	-3.5	4.1%	-6.6	-7.6%
Cc1ccc(SCC(c2ccccc2)N2CCN(CC(C)C)CCC2=O)cc1 (centres undefined)	.	.	42.5*	19.9%	89.1*	.
Cc1cccc(N2CCN(Cc3cn(C)nc3-c3ccccc3F)CC2)n1	?	3.5%	-2.6	-0.3%	8.7	1.1%
O=C(N/C(=C\c1ccccc1)C(=O)N1CCCCC1)c1ccco1	-13.2%	20.2%	-1.6	0.5%	-8.7	-2.1%
COc1ccc(C(=O)N2CCC3(CCCN(C(=O)Nc4cccc(C#N)c4)C3)CC2)cc1	.	.	.	-4.0%	.	.
CSc1nc(N)n2nc(C(C)(C)C)cc2n1	14.3%	0.8%	14.8*	2.3%	26.3	1.6%
CCOC(=O)c1c(-c2ccccc2)csc1NC(=O)c1ccc(S(=O)(=O)N2CC(C)OC(C)C2)cc1 (centres undefined)	9.28µM*	10.4µM*	-1.0	-3.4%	-1.2	8.5%
Cc1c(Cl)cccc1NC(=O)NCc1ccc(F)cc1	-9.4%	34.1%	-3.1	-2.6%	13.3	1.5%
CC[C@@]12C(=O)N(c3cccc(F)c3)C(=O)N1[C@H](c1cccc(C)c1)[C@@H]1C(=O)N(Cc3ccccc3)C(=O)[C@@H]12	?	?	-1.6	11.9%	-4.2	8.6%
COc1ccccc1CN1C(=NC(=O)CCC2CCCC2)SC2CS(=O)(=O)CC21 (centres undefined)	?	?	-2.2	.	-4.1	0.1%
Cc1cc(NC(=O)Nc2cccc(Cl)c2)n(-c2ccccc2)n1	0.0%	0.0%	0.5	0.4%	13.7	-6.1%
Cc1ccc(/C=N/N=C2\SCC(=O)N2CC2CC2)cc1	87.3%	-4.5%	-2.6	-3.6%	4.9	-1.8%
CN(CCC#N)C(=O)COC(=O)c1c2c(nc3ccccc13)/C(=C/c1ccco1)CC2	-34.1%	12.1%	38.4*	?	23.5	?
O=C(CNC(=O)c1[nH]cnc1C(=O)NC(c1ccccc1)c1ccccc1)OCc1ccccc1	1.85µM*	?	4.8	18.1%	5.7	?
O=C(CSc1ccc(Cl)cc1)NCc1ccco1	?	76.7%	31.7*	-1.7%	33.7	-3.3%
c1ccc(CSc2nnc(Cc3ccccc3)o2)cc1	449.9%	66.0%	40.3*	-3.9%	53.7*	-4.5%
COCCN=C1Sc2nc3ccc(C)cc3cc2CN1Cc1ccco1	?	.	51.6*	-16.0%	114.1*	-14.6%
CCSc1nnc(NC(=O)CCn2c(=O)oc3ccccc32)s1	-11.6%	-0.3%	-1.4	4.9%	-14.7	3.9%
Cc1cnc(C(=O)NC(Cc2ccccc2)c2ccccc2)cn1 (centres undefined)	21.1%	?	1.8	1.1%	-2.7	3.2%
CSc1cccc(NC(=S)N2CCC(c3ccccc3)C2)c1 (centres undefined)	5.6%	-3.0%[0.00184 µM]	19.6*	2.3%	50.2*	-4.8%
CN1CCC(=O)N([C@H](CN=[N+]=[N-])c2ccccc2)CC1	-3.8%	47.9%	22.9*	-3.0%	19.6*	?
COc1ccc(C2CC(c3cccs3)=NN2C(=O)CCl)cc1OC (centres undefined)	?	?	29.2*	-1.9%	41.7*	-1.8%
COc1cc(NC(=O)c2cc3nc(C)cc(C)n3n2)c(OC)cc1Cl	15.8%	105.7%	52.8*	-12.7%	62.4*	11.1%
O=S(=O)(Nc1ccccn1)c1cccs1	-4.1%	18.1%	1.2	2.6%	-15.5	-3.5%
COc1ccc(NC(=O)Cn2cnc3sc(C)c(S(=O)(=O)N4CCN(C)CC4)c3c2=O)cc1OC	22.4%	-1.0%	4.1	2.1%	4.1	.
Cc1cc(C)n(-c2nc(-n3nc(C)cc3C)c3c4c(sc3n2)COC(C)(C)C4)n1	1.04µM*	?	18.9	-0.2%	33.2	-8.0%
